Measurements: ChEMBL document CHEMBL3988442, “University of Dundee, Small-Polar-MMV Screening Library” (2021)
Screen size: about 69,000 compounds; about 950 (1.4%) showed an effect of 50% or more. This excerpt belongs to a sample that is enriched for strong results.

These compounds were tested on Mycobacterium tuberculosis (assay: Cornell M. t heat shock assay; note: in the data most compounds retested in dose-response had high values).
Type: functional, organism-based
Design: dose or concentration left out as unconfirmed

First: Fc1ccc(CN2CCO[C@H]3[C@H](OCc4ccncc4)CC[C@@H]32)cc1.O=C(O)C(F)(F)F.O=C(O)C(F)(F)F
Second: O=C(O)C(F)(F)F.O=C(O)C(F)(F)F.c1ccc(N2CC[C@H](OCC3CC3)[C@@H]2Cc2cccnc2)nc1
The “Percent Effect” value of the first is higher: 22.03% for the first, 14.43% for the second.

First: COc1cc(CN2CCCC2)ccc1Oc1ncccc1C(F)(F)F
Second: COc1ccc(Oc2ncccc2C(F)(F)F)cc1CN1CCCC1
The “Percent Effect” value of the first is lower: -12.36% for the first, 7.068% for the second.

Going from COc1cc(Oc2ncccc2C(F)(F)F)ccc1CN1CCCC1 to COc1cc2cc(C)c(SCCN3CCCC3)nc2cc1OC.Cl, the “Percent Effect” value falls from 53% to 5.186%.

Compared with C1CN(CC2CC2)C(COCC2CC2)c2nnn(CC3CC3)c21.O=C(O)C(F)(F)F (stereo unspecified), Cn1ncc2c1C(COCC1CC1)N(Cc1ccoc1)CC2.O=C(O)C(F)(F)F.O=C(O)C(F)(F)F (stereo unspecified) is lower in “Percent Effect” value: -14.94% for the first, -34.45% for the second.

First: COc1ccc(CNC(=O)Cn2ccc3sccc3c2=O)cc1
Second: COc1ccc2[nH]cc(C(=O)CNc3nccs3)c2c1.I
The “Percent Effect” value of the first is lower: -0.6252% for the first, 0.8623% for the second.

Compared with Cl.Cn1cc([C@@H]2CN(S(=O)(=O)c3ccccc3F)C[C@H]2N)c2ccncc21, O=C(O)C(F)(F)F.O=C(c1cccnc1)N1C[C@H]2CN(Cc3cccc(F)c3)C(=O)[C@H]2C1 is lower in “Percent Effect” value: -1.741% for the first, -29.23% for the second.

First: CN(C)C(=O)CN1CCC2(CCN(CC3CC3)CC2)C1=O.O=C(O)C(F)(F)F
Second: CN(C)CCN1C(=O)CCC12CCCN(C(=O)N(C)C)CC2.O=C(O)C(F)(F)F (stereo unspecified)
The “Percent Effect” value of the first is lower: -28.35% for the first, -13.38% for the second.

Compared with O=C(O)C(F)(F)F.O=C(O)C(F)(F)F.O=C1[C@@H]2CCN(Cc3ccoc3)C[C@@H]2OCCN1Cc1cccnc1, O=C(NC[C@H]1OC[C@@H]2CN(Cc3ccco3)CC[C@@H]21)c1cccnc1.O=C(O)C(F)(F)F.O=C(O)C(F)(F)F is higher in “Percent Effect” value: -189.5% for the first, -10.25% for the second.

Compared with CN(C)CCOCC1CN(Cc2cccc(F)c2)Cc2nccn2C1.O=C(O)C(F)(F)F.O=C(O)C(F)(F)F (stereo unspecified), COc1ncccc1CNC1CCc2c(ccc(=O)n2C)C1.O=C(O)C(F)(F)F.O=C(O)C(F)(F)F (stereo unspecified) is higher in “Percent Effect” value: -23.51% for the first, 17.68% for the second.

First: CCCN(Cc1cnc2ccccc2n1)Cc1ccccc1OC
Second: CCCN(Cc1nc2ccccc2[nH]1)Cc1ccccc1OC
The “Percent Effect” value of the first is lower: 19.04% for the first, 67.04% for the second.

Compared with CCCN(Cc1ccccn1)Cc1ccccc1OC, CC(Cn1cccn1)NCc1csc(COc2ccccc2)n1 (stereo unspecified) is higher in “Percent Effect” value: 31.04% for the first, 96.83% for the second.

First: O=C(O)C(F)(F)F.O=C(O)C(F)(F)F.O=C(O)c1c(-c2cccnc2)ncc2c1CCN(Cc1cccnc1)C2
Second: Cc1nnc(N2CCCC3(CN(Cc4cccnc4)CCO3)C2)o1.O=C(O)C(F)(F)F.O=C(O)C(F)(F)F.O=C(O)C(F)(F)F (stereo unspecified)
The “Percent Effect” value of the first is lower: -14.58% for the first, -2.58% for the second.

Going from Cc1nc(CO[C@@H]2CN(Cc3nccs3)[C@@H]3COC[C@@H]32)cs1.O=C(O)C(F)(F)F to Cc1nc(COC[C@H]2CCC[C@@]23CN(C(C)C)CCO3)cs1.O=C(O)C(F)(F)F, the “Percent Effect” value rises from -44.36% to -25.66%.

Compared with CN(C)S(=O)(=O)N1CC[C@]2(C[C@@H](Oc3cccnc3)CO2)C1.O=C(O)C(F)(F)F, CC[C@@H]1N(Cc2cccnc2)CCC[C@]12CCC(=O)N2C.O=C(O)C(F)(F)F.O=C(O)C(F)(F)F is higher in “Percent Effect” value: -11.53% for the first, -6.56% for the second.

Going from CC(Nc1nc(-c2ccccc2)nc2c1CCNCC2)c1nccs1 (stereo unspecified) to CC(Nc1nc(-c2ccccc2)nc2c1CCNCC2)c1cccnc1 (stereo unspecified), the “Percent Effect” value rises from 20.74% to 73.2%.

Going from CC(Nc1nc(-c2ccncc2)nc2c1CCNC2)c1ccccc1 (stereo unspecified) to CC(Cn1cccn1)NCc1csc(-c2ccc(F)cc2)n1 (stereo unspecified), the “Percent Effect” value rises from 18.8% to 41.6%.

First: O=C(O)C(F)(F)F.O=C(O)C(F)(F)F.c1cnc(N2CCOC3(CCN(CC4CCCCC4)CC3)C2)nc1
Second: O=C(O)C(F)(F)F.O=C(O)C(F)(F)F.c1cc(CN2C[C@@H]3OCCN(CC4CCCO4)[C@@H]3C2)cs1 (stereo partly specified)
The “Percent Effect” value of the first is higher: 13.11% for the first, -21.3% for the second.

Going from O=C(O)C(F)(F)F.c1ncn(Cc2cnc3n2CCN(Cc2ccsc2)CC3)n1 to Cn1cc(CN2CCC3(CC2)CCN(C(=O)c2cscn2)CC3)cn1.O=C(O)C(F)(F)F, the “Percent Effect” value falls from -8.028% to -25.9%.

First: Cc1noc(NC(=O)c2cccc(Br)c2)n1
Second: Cc1noc(NC(=O)c2ccc(Br)cc2)n1
The “Percent Effect” value of the first is higher: 106.8% for the first, 103.7% for the second.

Compared with CN(C)Cc1ccccc1NC(=O)c1ccc(C#N)cc1, Cc1noc(NC(=O)c2ccc(C#N)cc2)n1 is higher in “Percent Effect” value: -24.53% for the first, 69.42% for the second.

Going from Cc1nc(C(C)(C)NC(=O)Nc2ccc(C#N)cc2)no1 to Cc1ccc(C(=O)Nc2nc(C)no2)cc1, the “Percent Effect” value rises from -15.18% to 75.29%.

Going from Cc1ccc(C(=O)Nc2cn[nH]c2)cc1F to Cc1ccc(C(=O)Nc2cn[nH]c2)cc1, the “Percent Effect” value falls from -0.1311% to -8.204%.

Going from O=C(NCCn1ccnc1)c1cccc(Br)c1 to Cc1c(NC(=O)c2cccc(Br)c2)c(C(=O)N(C)C)nn1C, the “Percent Effect” value falls from 24.48% to -8.879%.

Going from Cc1noc(NC(=O)c2ccc(C)c(F)c2)n1 to Cc1noc(NC(=O)c2ccc(F)cc2)n1, the “Percent Effect” value rises from 105.5% to 105.9%.

First: Cc1noc(NC(=O)c2ccc(Br)s2)n1
Second: Cc1noc(NC(=O)c2ccc(Br)o2)n1
The “Percent Effect” value of the first is higher: 103.3% for the first, -6.271% for the second.

Going from Cc1cc(NC(=O)c2ccc(C)c(F)c2)[nH]n1 to Cc1ccc(C(=O)Nc2c(C(=O)N(C)C)nn(C)c2C)cc1, the “Percent Effect” value falls from 1.383% to -14.21%.

First: Cc1noc(COCC(=O)Nc2ccc(Br)c(C)n2)n1
Second: Cc1noc(NC(=O)CCNC(=O)c2ccc(Br)cc2)n1
The “Percent Effect” value of the first is higher: 3.251% for the first, -35.97% for the second.

Going from O=C(O)C(F)(F)F.c1cc(-c2ccc3nc(C4CCN(CC5CC5)CC4)nn3c2)cs1 to N#Cc1cccc(C(=O)N2CC[C@H]3[C@H]2CCN3CC2CC2)c1.O=C(O)C(F)(F)F, the “Percent Effect” value rises from -34.74% to -24.15%.

Going from Cc1cc(C)nc(N2CC=C[C@@H]2C(=O)NCc2ccc3c(c2)OCO3)n1.Cl to O=C(O)C(=O)O.c1coc(CN2CCC(c3ccc4c(c3)OCO4)CC2)c1, the “Percent Effect” value falls from 15.24% to 5.355%.

Going from CN(C)C(=O)N1C[C@@H]2CC[C@H](C1)N(C(=O)c1cccc(N(C)C)c1)C2 to COc1cccc([C@H]2CN(C(C)=O)[C@@H]3CCN(Cc4ccsc4)C[C@H]23)c1.Cl, the “Percent Effect” value rises from -44.86% to -8.302%.

Going from CC(C)N(C(=O)Cn1c(-c2ccco2)cc2cccnc21)C(C)C.Cl to Cc1nn(C(C)C)c(C)c1NC(=O)c1ccccc1, the “Percent Effect” value falls from 22.85% to -7.424%.

Compared with CCN1CCn2c(C)cnc2C12CCN(C(=O)c1ccco1)CC2.O=C(O)C(F)(F)F.O=C(O)C(F)(F)F, Cc1ccc(C(=O)N2CCN3C[C@H](Oc4cccnc4)C[C@H]3C2)cn1.O=C(O)C(F)(F)F.O=C(O)C(F)(F)F.O=C(O)C(F)(F)F is lower in “Percent Effect” value: -2.925% for the first, -27.6% for the second.

Going from Cc1nc(C2(O)CCCNCC2)sc1CCOc1ccc(F)cc1.Cl (stereo unspecified) to COc1ccc(CCC2CCCCN2)cc1.Cl (stereo unspecified), the “Percent Effect” value rises from -29.66% to -16.14%.

First: Cc1cc(CCC2CN(CC3(O)CCCCC3)CCO2)ncn1 (stereo unspecified)
Second: Cc1noc(C)c1CN1CCO[C@H]2CN(C(=O)C3CCOCC3)C[C@H]21.O=C(O)C(F)(F)F
The “Percent Effect” value of the first is lower: -44.25% for the first, -18.06% for the second.

Compared with O=C(O)C(F)(F)F.O=C1CC[C@H]2[C@@H](CCN2Cc2ccco2)N1, Cc1oncc1C(=O)N1CC[C@@H]2[C@@H]1CC(=O)N2Cc1cccnc1.O=C(O)C(F)(F)F is higher in “Percent Effect” value: 9.652% for the first, 26.27% for the second.

Going from Cn1cc(CN2C[C@@H]3COC[C@]3(CNC(=O)c3ccccc3)C2)cn1.O=C(O)C(F)(F)F to O=C(O)C(F)(F)F.O=C(c1ccnnc1)N1C[C@H]2CCC[C@@]2(COCc2ccccn2)C1, the “Percent Effect” value falls from -17.03% to -25.48%.

Going from Cn1nc(CNC(=O)c2ccc(OC(F)(F)F)cc2)c2c1CCOC2 to Cc1noc(NC(=O)c2ccc(OC(F)(F)F)cc2)n1, the “Percent Effect” value rises from -19.12% to 102.9%.

First: CN1C[C@H](O)C[C@H]1c1nc(-c2ccc(OC(F)(F)F)cc2)no1
Second: Cc1noc([C@@H]2C[C@H](NC(=O)Nc3ccccc3)CN2C)n1
The “Percent Effect” value of the first is higher: -7.267% for the first, -29.39% for the second.

First: Cc1c(NC(=O)c2ccc(Br)cc2)c(C(=O)N(C)C)nn1C
Second: Cc1noc(NC(=O)c2ccccc2)n1
The “Percent Effect” value of the first is lower: 5.328% for the first, 75.22% for the second.

First: Cc1noc(NCc2ccc(F)cc2)n1
Second: Cc1noc(NCc2cc(F)ccc2F)n1
The “Percent Effect” value of the first is lower: -14.89% for the first, -3.185% for the second.

First: NC(=O)N1C[C@H]2CN(Cc3nccs3)C[C@H]2C1.O=C(O)C(F)(F)F
Second: O=C(O)C(F)(F)F.O=C(c1cnccn1)N1C[C@@H]2C[C@@H](c3nc(C4CC4)cs3)O[C@@H]2C1
The “Percent Effect” value of the first is lower: -3.349% for the first, 1.274% for the second.

Compared with CC(Cn1cccn1)NCc1csc2c1CCCC2 (stereo unspecified), CCc1nc(CNC(C)Cn2cccn2)cs1 (stereo unspecified) is higher in “Percent Effect” value: -4.744% for the first, 11.1% for the second.

Compared with CC(Cn1cccn1)NCc1csc(-c2ncccn2)n1 (stereo unspecified), CC(Cn1cccn1)NCc1csc(Cc2ccccc2)n1 (stereo unspecified) is higher in “Percent Effect” value: -0.311% for the first, 103.2% for the second.

Compared with CC(Cn1cccn1)NCc1csc(COc2ccc(F)cc2)n1 (stereo unspecified), CCCc1nc(CNC(C)Cn2cccn2)cs1 (stereo unspecified) is lower in “Percent Effect” value: 104% for the first, 69.81% for the second.

Going from COc1ccc(CNC(C)Cn2cccn2)cc1F (stereo unspecified) to CC(Cn1cccn1)NCc1ccc(Cl)s1 (stereo unspecified), the “Percent Effect” value rises from -3.821% to -2.882%.

In the case of CC(Cn1cccn1)NCc1ccc(OCc2ccncc2)cc1 (stereo unspecified), the “Percent Effect” value is reported as -3.58%.
